Screening data as filed in PubChem BioAssay.
Only a selection was taken, and hits are over-represented in it overall.
VHR inh color = blocks the human dual specificity phosphatase VHR1; P51452; recombinant VHR phosphatase, colorimetric substrate read-out; inhibition, % at 20 µM; 0.7% of 50,000 active; in the data active means inhibition above about 60%
Target sequence (P51452 whole entry, looked up): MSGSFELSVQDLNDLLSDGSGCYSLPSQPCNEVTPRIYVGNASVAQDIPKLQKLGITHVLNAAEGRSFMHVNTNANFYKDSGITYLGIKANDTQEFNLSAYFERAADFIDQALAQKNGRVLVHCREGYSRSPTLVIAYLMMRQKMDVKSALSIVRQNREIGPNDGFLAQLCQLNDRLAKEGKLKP
* hit, by the source's call.

SMILES | VHR inh color
CC(=O)Oc1cccc2c1C(=O)c1ccccc1C2=O | 103
O=C(Nc1ccc2nn(-c3ccccc3)nc2c1)c1ccc(I)cc1 | 4
Cc1c(-c2ccc(Cl)cc2)nc2ccccc2c1C(=O)O | -11
COc1ccc(OCC(=O)NNC(=O)C2COc3ccccc3O2)cc1 (stereo not given) | -7
COC(=O)c1ccccc1NC(=O)c1ccc[n+]([O-])c1 | 10
CC(/C=C1\SC(=S)N(c2cccc(C(F)(F)F)c2)C1=O)=C\c1ccccc1 | -5
CC1CCc2c(sc(NC(=O)CCN3C(=O)c4ccccc4C3=O)c2C(N)=O)C1 (stereo not given) | -9
CC(=O)N(OCON(C(C)=O)C(C)=O)C(C)=O | 15
O=C1c2ccccc2CCC1C1(O)C(=O)Nc2ccccc21 (stereo not given) | -1
CCN=C1SC(CC(=O)Nc2ccc(N3CCCCC3)cc2)C(=O)N1CC (stereo not given) | 0
CCc1nccn1S(=O)(=O)c1cc(Cl)ccc1Br | -11
O=C1NN(c2ccc(Cl)c(Cl)c2)C(=O)/C1=C/c1cccc(Br)c1 | 32
O=C(CN(c1ccc(F)cc1)S(=O)(=O)c1ccccc1)Nc1ccccc1 | -1
COc1cccc(OCCCOc2cccc3ccccc23)c1 | -11
CN(C)c1ccc(/C=N/S(=O)(=O)CCc2ccccc2)cc1 | -3
COc1ccc(C2C3=C(CC(c4ccccc4)CC3=O)Nc3ccccc3N2C(=O)C(C)C)cc1OC (stereo not given) | 99*
Cc1ccc(C)n1-c1ccc(C(=O)O)c(Cl)c1 | 47
O=[N+]([O-])c1ccc(N2CCN(S(=O)(=O)Cc3ccccc3)CC2)cc1NC1CC1 | -15
O=c1c2ccccc2[nH]c(=S)n1Cc1ccccc1 | -8
O=c1/c(=C/c2ccc(-c3ccccc3)o2)sc2nc3ccccc3n12 | 3
O=C(Nc1ccc(Cl)c(Cl)c1)C1C2/C=C\CCCCC21 (stereo not given) | -14
O=C(NCCN1C(=O)c2ccccc2C1(O)c1ccc(Cl)cc1)Nc1ccccc1 (stereo not given) | -5
CCOC(=O)C1=NNC(C(=O)c2ccccc2)C1c1ccccc1 (stereo not given) | 0
CCOC(=O)C1=NNC(C(=O)c2ccc(Cl)cc2)C1c1ccc(OC)cc1 (stereo not given) | 115*
COc1cccc(-c2cc(C(=O)Nc3ncccn3)c3ccccc3n2)c1 | 11
SMILES | VHR inh color
Cc1c([N+](=O)[O-])c([N+](=O)[O-])nn1CC(=O)Nc1sc2c(c1C#N)CCCC2 | -23
COc1cc(/C=N/N2C(=O)c3ccccc3C2=O)c([N+](=O)[O-])cc1OC | -5
CC1=C(C(=O)OCCC#N)C(c2cccc([N+](=O)[O-])c2)NC(=O)N1 (stereo not given) | -18
O=C1C(=O)N(c2ncc(S(=O)(=O)c3ccc([N+](=O)[O-])cc3)s2)C(c2ccc(F)cc2)/C1=C(\O)c1ccc(Cl)cc1 (stereo not given) | -12
O=C1CC(c2ccccc2)CC2=C1C(c1c(F)cccc1Cl)Nc1ccccc1N2 (stereo not given) | 115*
CCOC(=O)C1=C(O)/C(=C/c2ccc(O)c(OC)c2)SC1=Nc1ccc([N+](=O)[O-])cc1 | 11
CCOc1ccc(Nc2nc(-c3sc(NC(=O)CC)nc3C)cs2)cc1 | 4
CCOC(=O)C1=C(C)NC(=O)NC1c1ccc(F)c(F)c1 (stereo not given) | -13
C=CCOC(=O)C1=C(C)NC(C)=C(C(=O)OCC=C)C1c1cccc([N+](=O)[O-])c1 | -18
COc1cccc(/C=N/Nc2nc(N3CCCCC3)nc(N3CCCCC3)n2)c1O | -5
O=C(Nc1ccc2oc(-c3cc(Br)ccc3Cl)nc2c1)c1ccc([N+](=O)[O-])cc1 | -15
CC1=NN(c2ccc(S(N)(=O)=O)cc2)C(=O)/C1=C\c1cccc(Br)c1 | -16
O=C(Nc1nnc(SCc2ccc(F)cc2)s1)c1ccccc1Br | -8
Cc1ccc(NCC(=O)N/N=C\c2ccc(OC(=O)c3ccccc3)cc2)cc1 | -10
O=C(/C=C/c1ccc(-c2ccccc2[N+](=O)[O-])o1)Nc1ccc(-c2nc3ccccc3o2)cc1 | 106*
Cc1cc([N+](=O)[O-])ccc1-c1ccc(/C=C2/C(=O)NC(=S)N(c3ccc(Cl)cc3)C2=O)o1 | 46
COc1cc(/C=C2\C(=O)NN(c3ccc(Cl)c(Cl)c3)C2=O)c([N+](=O)[O-])cc1OC | 7
Cn1c(-c2nc3ccccc3n2C)nc2ccccc21 | -7
Cc1ccc(/C=C2\C(=O)NC(=S)N(c3ccc(Br)cc3)C2=O)o1 | 26
O=C(/C=C/c1ccco1)NCc1ccc2c(c1)OCO2 | -3
O=C(O)CC(Cc1ccc(Br)cc1)C(=O)O (stereo not given) | -11
COc1ccc(C2CC(=O)C3=C(C2)Nc2ccccc2NC3c2ccccc2Cl)cc1 (stereo not given) | 2
CC(=O)Nc1nonc1-c1nc2ccccc2n1Cc1ccccc1 | -2
O=c1nc(/C=C/c2ccc(N3CCCC3)cc2)cc(C(F)(F)F)[nH]1 | 108*
CCOC(=O)C1=C(O)/C(=C/c2ccc(-c3ccccc3)cc2)SC1=Nc1ccc(OC)cc1 | 115*
SMILES | VHR inh color
CCOC(=O)C1=NNC(C(=O)c2ccccc2)C1c1ccc(OC)cc1 (stereo not given) | 3
Cc1ccnc(NC(=O)COc2ccc(Cl)c(C)c2)c1 | -6
O=C1C(=O)N(c2nc3ccccc3s2)C(c2cccc(F)c2)/C1=C(/O)c1ccccc1 (stereo not given) | 0
O=C1c2ccccc2CCC1C1(O)C(=O)Nc2ccc(Br)cc21 (stereo not given) | 117*
O=C(CCCOc1ccc(Cl)cc1Cl)Nc1ccc([N+](=O)[O-])cc1 | -1
O=C(O)C12C3CCCC1C32c1ccccc1 (stereo not given) | 3
O=C(Nc1ccccc1)C1C2/C=C\CCCCC21 (stereo not given) | 100*
N#Cc1c(N)sc2c1CCCCCC2 | 18
NC(=S)NC12CC3CC(CC(C3)C1)C2 | -19
CCOc1cc(-c2ccc(O)cc2)cc(=O)c2c(C)oc(C)c12 | -12
COc1cccc(-c2cc(C(=O)Nc3nc4ccccc4s3)c3ccccc3n2)c1 | 68*
O=C1NC(=Nc2ccccc2)S/C1=C/c1ccsc1 | -7
O=C(/C=C/c1ccc2ncccc2c1)c1c(-c2ccccc2)c2cc([N+](=O)[O-])ccc2[nH]c1=O | 17
COc1cc(/C=N/N=c2\sc3ccccc3n2C)ccc1O | 2
CCOC(=O)C1=NNC2C(=O)N(c3ccccc3C)C(=O)C12 (stereo not given) | -5
O=C1NC(=O)N(c2cccc(Br)c2)C(=O)/C1=C/c1ccc(-c2ccc(C(=O)O)cc2)o1 | 100*
COC(=O)C1C2C(=O)N(c3ccc([N+](=O)[O-])cc3)C(=O)C12c1ccc(Cl)cc1 (stereo not given) | 102*
COc1ccc(C2CC(=O)C3=C(C2)Nc2ccccc2NC3c2ccccc2OCc2ccccc2)cc1OC (stereo not given) | 98*
N#C/C(=C/c1cccc(O)c1)C(=O)Nc1cccc(Br)c1 | 7
CCOC(=O)c1c(NC(=O)c2ccco2)sc2c1CCC(CC)C2 (stereo not given) | 73*
COc1ccc(C2CC(=O)C3=C(C2)Nc2ccccc2NC3c2c(F)cccc2Cl)cc1 (stereo not given) | 8
C(=N\n1cnnc1)/c1cccc(OCCOc2ccccc2)c1 | -25
Cc1ccc(C(=O)Oc2ccccc2C(=S)N2CCOCC2)cc1 | -9
Cc1cc(C)cc(NC(=O)CCC(=O)O)c1 | 6
Cc1cc(/C=N/Nc2ccc([N+](=O)[O-])cn2)c(C)n1-c1ccc(F)cc1 | 87*
SMILES | VHR inh color
Cc1c(-c2ccccc2)nc2ccccc2c1C(=O)Nc1ccc(F)cc1F | 42
CCCCOC(=O)c1cccc(NC(=O)c2cc3ccccc3oc2=O)c1 | -52
COc1ccc(C(=O)Nc2cc(C)cc(C)n2)cc1OC | -5
CCOC(=O)c1c(NC(=O)C23CC4CC(CC(C4)C2)C3)sc(C(=O)Nc2ccccc2F)c1C | 19
CC1CC(Nc2ccccc2)c2ccccc2N1C(=O)Nc1cccc(Cl)c1 (stereo not given) | 14
CC1=CC(=O)C=C/C1=N\S(=O)(=O)c1ccc(C)cc1 | 28
CCOC(=O)c1c(NC(=O)/C=C/c2cc(OC)ccc2OC)sc2c1CCC2 | -22
Cc1cc(=O)oc2cc(OC/C(=N\O)c3ccc(Cl)cc3)c(Cl)cc12 | 106*
O=C1CC(NC2CCCCC2)C(=O)N1c1ccc(I)cc1 (stereo not given) | -9
CCCOC(=O)C1=C(C)NC(=O)NC1c1ccccc1Cl (stereo not given) | -34
